Test results: PubChem BioAssay (NCATS)
Unmarked numbers belong to inactive results. Results filed as inconclusive are left out. Where a call stands in place of a potency, no number is given. Active and inactive are the calls of the source. Unless noted, the call rests on the fitted dose curve; in most records, active means well fitted curve in the direction sought with a large enough effect; inconclusive means small, poorly fitted or top-dose-only effect, or another doubt; inactive means no such curve, though single readings can be large; an effect the other way counts as inactive or inconclusive.

Experiments:
[1] = AP1 Signaling Pathway (AID 357; active means well fitted curve in either direction with a large enough effect, not every such curve was filed as active); conditions: ME-180 AP-1-bla reporter, EGF-induced, beta-lactamase ratio, 5 h; at 7.69 µM (top of the series) unless noted
Outline: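 ME-180 cells with beta-lactamase reporter under AP-1 response element, stimulated with EC50 EGF; compounds tested in titration series, 5 h at 37 °C. CCF4 substrate added 2.5 h at room temperature; 460/530 nm emission ratio gave %activity and AC50.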

[2] = Stat Signaling Pathway (AID 446; active means well fitted curve in either direction with a large enough effect, not every such curve was filed as active;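 further: ME-180 cervical cancer cells given 40 pM IL-6 alongside compound; SIE-controlled beta-lactamase reporter measured as 460/530 nm FRET emission ratio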); conditions: ME-180 (cervical carcinoma) SIE beta-lactamase reporter, IL-6 stimulated, 5 h; at 7.69 µM (top of the series) unless noted
Outline: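 Emission at 460 and 530 nm (excitation 405 nm) reports SIE-controlled beta-lactamase in ME-180 cells. Cells received compound with 40 pM IL-6 for 5 hrs at 37 C; data scaled between 300 pM IL-6 and 125 nM JAK-inhibitor controls.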

[3] = molecular target: Glucocorticoid receptor (Homo sapiens) (UniProt P04150); experiment: GR-EFC Redistribution (AID 451; calls by dose curve; further: potency means the concentration at half of the fitted maximal effect); conditions: CHO-K1 GR-EFC translocation, beta-gal luminescence, 2 h
Glucocorticoid receptor (Homo sapiens), sequence (P04150 whole entry, looked up, the tested form may be a part): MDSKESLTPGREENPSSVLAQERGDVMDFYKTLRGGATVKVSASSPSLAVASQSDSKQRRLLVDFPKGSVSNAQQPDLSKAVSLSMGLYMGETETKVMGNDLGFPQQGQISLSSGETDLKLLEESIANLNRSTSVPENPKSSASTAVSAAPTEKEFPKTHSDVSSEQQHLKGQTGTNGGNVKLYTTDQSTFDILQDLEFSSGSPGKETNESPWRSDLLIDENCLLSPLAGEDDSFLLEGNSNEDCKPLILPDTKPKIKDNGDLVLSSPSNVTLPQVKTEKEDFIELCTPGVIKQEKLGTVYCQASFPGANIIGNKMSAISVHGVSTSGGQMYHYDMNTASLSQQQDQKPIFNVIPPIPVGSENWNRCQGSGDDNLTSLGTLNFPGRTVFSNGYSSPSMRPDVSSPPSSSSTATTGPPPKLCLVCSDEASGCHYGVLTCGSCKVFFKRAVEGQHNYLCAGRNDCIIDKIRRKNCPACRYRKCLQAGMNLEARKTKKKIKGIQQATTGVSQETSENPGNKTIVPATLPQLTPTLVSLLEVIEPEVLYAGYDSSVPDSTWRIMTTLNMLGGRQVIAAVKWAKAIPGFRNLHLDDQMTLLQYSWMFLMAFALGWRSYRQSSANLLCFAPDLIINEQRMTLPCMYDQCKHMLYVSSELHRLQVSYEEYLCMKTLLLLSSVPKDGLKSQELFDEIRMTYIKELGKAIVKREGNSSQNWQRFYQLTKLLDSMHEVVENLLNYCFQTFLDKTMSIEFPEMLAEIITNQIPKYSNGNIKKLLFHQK
Outline: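 Translocation of GR-ED fusion to nuclear EA restores b-gal, read by luminescence after 1 h room-temperature detection. Engineered CHO-K1 biosensor cells, 1,000/well, exposed 2 h at 37 C to titrations up to 46 uM final.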

[4] = molecular target: Mitogen-activated protein kinase 10 (Mus musculus) (UniProt Q61831); experiment: JNK3 AlphaScreen Assay (AID 530; active means well fitted curve in either direction with a large enough effect, not every such curve was filed as active;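 further: kinase came from lysate of stimulated human HepG2 cells; signal reports phosphorylation of biotinylated GST-cJun 1-79 at Ser73 with 10 µM ATP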)
Outline: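 Kinase buffer: 20 mM Tris-HCl pH 7.6, 10 mM MgCl2, 1 mM DTT, 0.1 mM Na3VO4, 0.01% Tween-20; ATP 10 uM. Substrate biotin-GST-cJun(1-79), enzyme from activated HepG2 lysates. Detection by Ser73 phospho-antibody AlphaScreen.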

[5] = molecular target: 3',5'-cyclic-AMP phosphodiesterase 4B (Homo sapiens) (UniProt Q07343); experiment: qHTS Assay for Inhibitors of PDE-IV (AID 607; active means well fitted activation curve with a large enough effect in the main read-out, with a control signal flat, not every such curve was filed as active)
Outline: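 The readout is membrane depolarisation from a cAMP-sensing CNG channel, detected with a potential dye at ex 535/em 590. Cells were HEK293-derived (endogenous PDE-IV) at 1000 cells/well, titrated up to 22.9 uM final.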

[6] = Primary qHTS for small molecule stabilizers of the endoplasmic reticulum resident proteome: Secreted ER Calcium Modulated Protein (SERCaMP) assay (AID 1508630)
Outline: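 The SH-SY5Y reporter protocol was run at 3 concentrations up to 38.3 uM (primary) or 11 concentrations (follow-up): 16 h compound, 100 nM thapsigargin for 4 h, then extracellular luciferase luminescence.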

[7] = NFAT Signaling Pathway (AID 444; active means well fitted curve in either direction with a large enough effect, not every such curve was filed as active;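 further: carbachol stimulus at about its EC50 of 1 µM final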); conditions: Jurkat NFAT-bla M1, carbachol, beta-lactamase ratio, 5 h; at 7.69 µM (top of the series) unless noted
Outline: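 Read-out: CCF4 FRET ratio (460 nm/530 nm) after 1 h RT dye loading, used for %activity and AC50 from titration series. Cells: Jurkat NFAT-β-lactamase/M1 line, treated with compound plus 1 uM carbachol for 5 h, 37 °C.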

[8] = molecular target: Cytochrome P450 1A2 (Homo sapiens) (UniProt P05177); experiment: p450-cyp1a2 (AID 410; calls by dose curve; further: potency means the concentration at half of the fitted maximal effect)
Cytochrome P450 1A2 (Homo sapiens), sequence (P05177 whole entry, looked up): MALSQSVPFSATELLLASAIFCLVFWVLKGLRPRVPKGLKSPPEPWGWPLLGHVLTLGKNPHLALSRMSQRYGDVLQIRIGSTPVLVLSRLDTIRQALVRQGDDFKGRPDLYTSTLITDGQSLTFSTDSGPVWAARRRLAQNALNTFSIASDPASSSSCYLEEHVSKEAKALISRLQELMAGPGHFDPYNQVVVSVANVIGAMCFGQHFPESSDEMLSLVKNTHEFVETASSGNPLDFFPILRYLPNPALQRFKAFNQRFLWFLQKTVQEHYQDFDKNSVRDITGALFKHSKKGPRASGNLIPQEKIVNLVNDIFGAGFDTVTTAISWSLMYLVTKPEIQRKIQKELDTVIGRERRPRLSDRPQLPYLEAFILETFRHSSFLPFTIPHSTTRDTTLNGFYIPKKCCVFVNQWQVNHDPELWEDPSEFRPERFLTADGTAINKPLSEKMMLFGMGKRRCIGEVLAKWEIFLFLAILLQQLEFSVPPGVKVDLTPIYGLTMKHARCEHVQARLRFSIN
Outline: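 20nM CYP1A2, 100uM Luciferin-ME (=Km), 100mM KPO4; cpd 10 min RT; +NADPH regen, 60 min RT; stop/detect 20 min; luminescence. Normalized to furafylline 57 uM = full inhibition.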

[9] = molecular target: Glucocorticoid receptor (Homo sapiens) (UniProt P04150); experiment: GR-GFP Redistribution (AID 450;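 active means compounds whose dose series gives a full or clear partial fitted curve of increased nuclear translocation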; further: potency means the concentration at half of the fitted maximal effect); conditions: U2OS GR-GFP nuclear translocation, laser cytometry, 2 h
[10] = molecular target: Cytochrome P450 3A4 (Homo sapiens) (UniProt P08684); experiment: qHTS Assay for Activators of Cytochrome P450 3A4 (AID 885); further: nearly all actives have a fitted effect of over 65% in size
Outline: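 Activators are scored by enhanced luminescence from CYP3A4 conversion of luciferin-PPXE (25uM, equal to KM) to luciferin, after 60 min at RT with an NADPH-regenerating system.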

[11] = molecular target: Ubiquitin carboxyl-terminal hydrolase 1 (Homo sapiens) (UniProt O94782); experiment: Inhibitors of USP1/UAF1: Pilot qHTS (AID 504865); further: nearly all actives have a fitted effect of over 35% in size; further: potency means the concentration at half of the fitted maximal effect;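 on activity change, negative = inhibition: rhodamine fluorescence freed from ubiquitin-rhodamine substrate followed over time; top concentration of the series differs between compounds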
Ubiquitin carboxyl-terminal hydrolase 1 (Homo sapiens), sequence (O94782 whole entry, looked up): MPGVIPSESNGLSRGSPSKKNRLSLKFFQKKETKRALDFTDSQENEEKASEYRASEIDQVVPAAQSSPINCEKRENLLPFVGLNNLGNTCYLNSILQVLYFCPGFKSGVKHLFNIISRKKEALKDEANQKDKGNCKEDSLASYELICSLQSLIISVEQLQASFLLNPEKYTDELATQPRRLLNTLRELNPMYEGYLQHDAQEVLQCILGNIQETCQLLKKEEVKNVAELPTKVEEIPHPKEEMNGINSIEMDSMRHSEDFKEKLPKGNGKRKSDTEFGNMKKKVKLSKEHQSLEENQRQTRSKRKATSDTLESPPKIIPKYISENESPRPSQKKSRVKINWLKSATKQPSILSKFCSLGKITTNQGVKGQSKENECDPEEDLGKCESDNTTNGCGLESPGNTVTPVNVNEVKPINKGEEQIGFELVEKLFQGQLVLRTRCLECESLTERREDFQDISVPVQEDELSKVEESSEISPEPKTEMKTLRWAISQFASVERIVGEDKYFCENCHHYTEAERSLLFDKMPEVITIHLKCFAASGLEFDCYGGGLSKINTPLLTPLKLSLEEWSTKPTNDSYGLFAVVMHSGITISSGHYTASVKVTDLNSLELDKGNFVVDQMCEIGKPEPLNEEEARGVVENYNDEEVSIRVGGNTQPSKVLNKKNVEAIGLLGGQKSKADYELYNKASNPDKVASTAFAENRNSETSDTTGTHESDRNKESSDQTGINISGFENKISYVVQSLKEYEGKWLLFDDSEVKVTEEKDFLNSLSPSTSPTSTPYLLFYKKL
Outline: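 USP1/UAF1 complex (1nM) preincubated with compound 15 min at room temperature, then Ub-Rho substrate (150nM final) added. Fluorescence read kinetically at 480/540 nm, 6 reads every 60 seconds. Buffer: 50mM HEPES pH 7.8, 0.5mM EDTA, 0.1 mg/ml BSA, 1mM TCEP, 0.01% Tween-20.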

[12] = molecular target: Lysosomal acid glucosylceramidase (Homo sapiens) (UniProt P04062); experiment: Glucocerebrosidase-p2 (AID 348; in the data active means potency below about 10 µM; further: potency means the concentration at half of the fitted maximal effect); conditions: purified GBA, blue fluorogenic substrate, 40 min
Lysosomal acid glucosylceramidase (Homo sapiens), sequence (P04062 whole entry, looked up): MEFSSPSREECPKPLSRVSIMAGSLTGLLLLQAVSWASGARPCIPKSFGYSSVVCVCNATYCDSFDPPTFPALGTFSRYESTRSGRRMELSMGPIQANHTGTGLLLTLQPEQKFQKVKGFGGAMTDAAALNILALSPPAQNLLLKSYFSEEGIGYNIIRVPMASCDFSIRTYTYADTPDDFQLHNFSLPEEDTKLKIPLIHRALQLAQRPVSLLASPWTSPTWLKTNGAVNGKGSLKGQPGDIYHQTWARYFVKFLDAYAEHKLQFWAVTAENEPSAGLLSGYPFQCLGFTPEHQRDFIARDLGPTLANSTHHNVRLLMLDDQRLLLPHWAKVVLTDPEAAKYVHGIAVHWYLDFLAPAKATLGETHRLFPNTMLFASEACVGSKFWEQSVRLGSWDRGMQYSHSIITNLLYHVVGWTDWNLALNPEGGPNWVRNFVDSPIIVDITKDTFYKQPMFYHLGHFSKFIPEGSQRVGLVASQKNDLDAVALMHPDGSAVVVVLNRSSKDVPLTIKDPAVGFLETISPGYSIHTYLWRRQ
Outline: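 Normal human glucocerebrosidase (0.2 nM) with blue fluorogenic substrate (80 uM final) in citrate/phosphate pH 5.9 with 10mM sodium taurocholate, 0.01% tween-20; 40 min RT, NaOH/glycine stop; fluorescence Ex 365/Em 440; AC50 from a titration from 0.6 nM upwards.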

[13] = molecular target: Dual specificity protein kinase CLK4 (Homo sapiens) (UniProt Q9HAZ1); experiment: qHTS Assay for Inhibitors of CDC-like Kinase 4 (ADP-Glo Assay) (AID 1771); further: nearly all actives have a fitted effect of over 70% in size
Dual specificity protein kinase CLK4 (Homo sapiens), sequence (Q9HAZ1 whole entry, looked up): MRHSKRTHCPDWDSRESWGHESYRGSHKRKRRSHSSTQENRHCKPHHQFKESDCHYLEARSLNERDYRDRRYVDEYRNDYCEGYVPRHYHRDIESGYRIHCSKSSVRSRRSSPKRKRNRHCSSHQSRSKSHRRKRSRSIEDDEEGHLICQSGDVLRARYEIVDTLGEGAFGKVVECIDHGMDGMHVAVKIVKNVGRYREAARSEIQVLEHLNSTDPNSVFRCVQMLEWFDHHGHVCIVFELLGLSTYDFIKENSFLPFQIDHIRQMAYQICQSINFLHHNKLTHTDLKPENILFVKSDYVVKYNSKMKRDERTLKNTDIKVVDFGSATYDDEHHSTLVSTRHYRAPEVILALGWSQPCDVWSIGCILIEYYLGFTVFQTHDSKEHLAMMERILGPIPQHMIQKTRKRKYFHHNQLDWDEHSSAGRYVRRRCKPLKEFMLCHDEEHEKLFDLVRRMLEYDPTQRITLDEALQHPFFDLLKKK
Outline: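 25 nM Clk4, 100 uM RS peptide, 1 uM ATP (final); 2 mM MgCl2, 0.5 mM EGTA, 2.5 mM DTT, 0.01% Triton X-100; 1 hr RT. ADP-Glo readout: ATP depletion 45 min, conversion/luciferase 30 min, luminescence.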

[14] = molecular target: Dual specificity protein kinase CLK4 (Homo sapiens) (UniProt Q9HAZ1); experiment: qHTS Assay for Inhibitors of CDC-like Kinase 4 (ADP-FP Assay) (AID 1795); further: nearly all actives have a fitted effect of over 60% in size
Outline: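 Recombinant human Clk4 (6.25 nM) phosphorylated RS repeat peptide (100 uM) with 1 uM ATP in Tris pH 7.5/MgCl2/EGTA/DTT/Triton buffer for one hour. ADP was quantified by Transcreener competitive fluorescence polarization against an ADP calibration curve.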

[15] = molecular target: Rap guanine nucleotide exchange factor 3 (Homo sapiens) (UniProt O95398); experiment: Confirmatory qHTS for antagonist of cAMP-regulated guanine nucleotide exchange factor 3 (EPAC1) (AID 1645880); further: nearly all actives have a fitted effect of over 55% in size
Rap guanine nucleotide exchange factor 3 (Homo sapiens), sequence (O95398 whole entry, looked up): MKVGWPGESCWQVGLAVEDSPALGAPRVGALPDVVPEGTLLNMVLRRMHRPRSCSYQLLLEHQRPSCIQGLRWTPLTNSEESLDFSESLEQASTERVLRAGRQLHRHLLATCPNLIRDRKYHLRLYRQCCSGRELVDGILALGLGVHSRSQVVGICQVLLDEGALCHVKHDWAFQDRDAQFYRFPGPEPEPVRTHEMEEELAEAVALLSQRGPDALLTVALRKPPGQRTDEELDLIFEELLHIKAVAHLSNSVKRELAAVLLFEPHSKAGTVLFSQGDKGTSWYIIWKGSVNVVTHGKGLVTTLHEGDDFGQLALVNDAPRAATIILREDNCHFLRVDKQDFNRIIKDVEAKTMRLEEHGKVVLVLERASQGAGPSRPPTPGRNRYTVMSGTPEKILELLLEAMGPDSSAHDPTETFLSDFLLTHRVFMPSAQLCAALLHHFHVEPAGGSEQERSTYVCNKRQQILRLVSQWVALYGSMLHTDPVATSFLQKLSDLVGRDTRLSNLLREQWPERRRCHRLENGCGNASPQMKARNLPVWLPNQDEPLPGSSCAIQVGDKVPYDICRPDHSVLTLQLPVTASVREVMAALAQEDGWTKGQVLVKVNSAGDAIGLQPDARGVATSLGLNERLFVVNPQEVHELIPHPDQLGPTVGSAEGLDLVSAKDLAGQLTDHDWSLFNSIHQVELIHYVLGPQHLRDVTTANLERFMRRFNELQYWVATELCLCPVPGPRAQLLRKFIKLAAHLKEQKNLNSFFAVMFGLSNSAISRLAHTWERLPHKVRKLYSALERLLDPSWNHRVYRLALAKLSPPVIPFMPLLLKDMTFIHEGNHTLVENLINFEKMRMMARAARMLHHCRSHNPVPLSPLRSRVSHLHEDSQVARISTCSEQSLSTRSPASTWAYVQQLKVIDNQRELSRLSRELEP
Outline: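 Released BODIPY-GDP fluoresces less than Rap1-bound BODIPY-GDP; the signal is followed at 480/540 nm at 5-min intervals over 30 min, after 5 min at room temperature. Reactions contain 100 nM EPAC1, 250 nM RAP1B-BODIPY-GDP and 50 uM GDP; results are normalized to ATA and DMSO.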

[16] = molecular target: Rap guanine nucleotide exchange factor 3 (Homo sapiens) (UniProt O95398); experiment: Confirmatory qHTS for agonist of cAMP-regulated guanine nucleotide exchange factor 3 (EPAC1) (AID 1645881); further: nearly all actives have a fitted effect of over 75% in size; further: potency means the concentration at half of the fitted maximal effect;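 on activation: EPAC1 catalysed release of BODIPY-GDP from Rap1B seen as fluorescence loss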
[17] = molecular target: Rap guanine nucleotide exchange factor 4 (Homo sapiens) (UniProt Q8WZA2); experiment: Confirmatory qHTS for agonist of cAMP-regulated guanine nucleotide exchange factor 4 (EPAC2) (AID 1645884);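 further: nucleotide exchange releases bodipy-GDP from Rap1 and this lowers its fluorescence; nearly all actives have a fitted effect of over 65% in size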; further: potency means the concentration at half of the fitted maximal effect
Rap guanine nucleotide exchange factor 4 (Homo sapiens), sequence (Q8WZA2 whole entry, looked up): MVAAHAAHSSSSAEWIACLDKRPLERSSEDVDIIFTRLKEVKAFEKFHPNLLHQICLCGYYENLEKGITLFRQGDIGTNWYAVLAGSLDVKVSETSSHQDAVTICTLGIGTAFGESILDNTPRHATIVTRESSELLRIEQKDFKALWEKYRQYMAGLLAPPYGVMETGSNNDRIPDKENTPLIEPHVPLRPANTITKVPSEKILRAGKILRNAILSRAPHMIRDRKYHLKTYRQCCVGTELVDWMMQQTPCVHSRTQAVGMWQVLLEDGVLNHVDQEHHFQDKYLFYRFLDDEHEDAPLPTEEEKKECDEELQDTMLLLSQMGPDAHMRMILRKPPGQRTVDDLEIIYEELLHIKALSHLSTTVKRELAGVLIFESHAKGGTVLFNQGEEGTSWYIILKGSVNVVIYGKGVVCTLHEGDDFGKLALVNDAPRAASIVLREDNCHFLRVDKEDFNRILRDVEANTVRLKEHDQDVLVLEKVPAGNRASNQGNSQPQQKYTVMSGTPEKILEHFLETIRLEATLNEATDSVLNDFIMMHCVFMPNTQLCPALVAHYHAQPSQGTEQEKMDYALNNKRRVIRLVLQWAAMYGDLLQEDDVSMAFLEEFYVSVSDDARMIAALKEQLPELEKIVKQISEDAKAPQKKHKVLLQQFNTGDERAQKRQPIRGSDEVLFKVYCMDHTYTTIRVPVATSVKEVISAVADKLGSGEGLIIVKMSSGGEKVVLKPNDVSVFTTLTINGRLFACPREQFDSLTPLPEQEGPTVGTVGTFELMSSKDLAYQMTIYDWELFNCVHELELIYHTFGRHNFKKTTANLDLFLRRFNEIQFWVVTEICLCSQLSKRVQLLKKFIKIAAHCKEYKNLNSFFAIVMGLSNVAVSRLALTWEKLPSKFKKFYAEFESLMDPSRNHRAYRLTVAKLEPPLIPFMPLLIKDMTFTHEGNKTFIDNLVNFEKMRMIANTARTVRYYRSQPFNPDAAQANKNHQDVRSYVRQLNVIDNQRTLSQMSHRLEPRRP

[18] = molecular target: Rap guanine nucleotide exchange factor 4 (Homo sapiens) (UniProt Q8WZA2); experiment: Confirmatory qHTS for antagonist of cAMP-regulated guanine nucleotide exchange factor 4 (EPAC2) (AID 1645885); further: nearly all actives have a fitted effect of over 25% in size; further: potency means the concentration at half of the fitted maximal effect
[19] = molecular target: Cytochrome P450 3A4 (Homo sapiens) (UniProt P08684); experiment: qHTS Assay for Inhibitors and Substrates of Cytochrome P450 3A4 (AID 884); further: potency means the concentration at half of the fitted maximal effect; nearly all actives have a fitted effect of over 50% in size
Outline: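 Luminescent readout of luciferin produced by CYP3A4 (20 nM) dealkylation of Luciferin-PPXE, 25 uM (its KM). NADPH-driven reaction ran 60 min at RT after 10 min compound preincubation; data scaled to 57 uM ketoconazole as 100% inhibition.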

[20] = molecular target: Dual specificity protein kinase CLK4 (Homo sapiens) (UniProt Q9HAZ1); experiment: qHTS Assay for Inhibitors of CDC-like Kinase 4 (Kinase-Glo Assay) (AID 1770); further: nearly all actives have a fitted effect of over 65% in size; further: potency means the concentration at half of the fitted maximal effect
Outline: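 Recombinant human Clk4 (25 nM) phosphorylated RS repeat peptide (100 uM) with 1 uM ATP in Tris pH 7.5/MgCl2/EGTA/DTT/Triton buffer for 4.5 h at room temperature. Residual ATP was quantified by Kinase-Glo luciferase luminescence.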

Compound | activity change, negative = inhibition [1] [%] | activity, negative = inhibition [2] [%] | Potency [3] [µM] | Potency [4] | Potency [5] | outcome [6] | activity change, negative = inhibition [7] [%] | Potency [8] | Potency [9] [µM] | Potency [10] | Potency [11] | Potency [12] [µM] | Potency [13] | Potency [14] | Potency [15] | Potency [16] | Potency [17] | Potency [18] | Potency [19] | Potency [20]
CC(C)CN1CCC2(CC1)CCN(C(=O)c1ccco1)CC2 | 10.1 | -2.71 | > 46 | inactive | inactive | inactive |  |  |  |  |  |  |  |  |  |  |  |  |  | 
Cc1noc(C)c1C(=O)N1CCC2(CC1)CN(Cc1cc(C(F)(F)F)cc(C(F)(F)F)c1)C2 | -7.95 | -3.94 | > 46 | inactive | inactive | inactive | -16.8 |  |  |  |  |  |  |  |  |  |  |  |  | 
FC(F)(F)c1ccccc1-c1nccc(NCc2ccccc2)n1 | -1.94 | -13.7 | > 46 | inactive |  | inactive |  | 12.6 µM (active) | > 46 | inactive | 6.31 µM (active) |  |  |  |  |  |  |  |  | 
CN(C)c1ncc2nc(-c3ccc(F)cc3)c(=O)n(-c3ccccc3)c2n1 | -8.28 | 28.3 | > 46 | inactive |  | inactive | 20.7 |  | > 9.22 |  | inactive | > 11.4 | inactive | inactive | inactive | inactive | inactive | inactive |  | 
COc1cccc(-c2cc(NCc3ccc(OC)cc3OC)ncn2)c1 |  | -9.18 | > 46 | inactive | inactive | inactive | -8.15 | 2 µM (active) | > 46 | inactive | inactive | > 11.4 |  | inactive | inactive | inactive |  |  | 2.51 µM (active) | 31.6 µM (active)
COC(=O)N1CCC2(CCCN(c3cccc(-c4ccccc4)c3)C2)CC1 | 3.74 | -6.31 | > 46 | inactive | inactive | inactive |  |  |  |  |  | > 11.4 |  |  | inactive | inactive | inactive | inactive |  | 
Cc1cc(OC(=O)c2c(C)cc(O)cc2O)cc(O)c1C(=O)O |  |  |  |  |  | inactive |  |  |  | inactive | inactive |  |  |  |  |  |  |  | 12.6 µM (active) | 
COc1ccc(C(=O)N2CCC3(CC2)CN(c2cccc(-c4ccccc4)c2)C3)cc1 | -18.9 | -19.1 | > 46 |  | inactive | inactive |  |  |  |  |  | > 11.4 |  |  | inactive | inactive | inactive | inactive |  | 
COc1ccc(CNc2cc(-c3ccccc3C)ncn2)c(OC)c1 |  | -12.7 | > 46 | inactive |  | inactive | -16.6 |  | > 46 |  |  | > 11.4 |  | inactive | inactive | inactive | inactive | inactive |  | inactive
O=C1C=C(O)c2ccccc2C1=O |  |  |  |  |  | inactive |  |  |  | inactive | 50.1 µM (active) |  |  |  |  |  |  |  |  | 
COc1ccccc1CNc1nc(-c2ccc3c(c2)OCO3)nc2ccccc12 | 24.7 | -8.69 | > 46 | inactive | inactive | inactive |  | 0.631 µM (active) | > 46 | inactive | inactive |  |  | inactive | inactive | inactive | inactive | inactive | 1.26 µM (active) | inactive
COc1ccccc1CNc1nc(-c2cccc(C#N)c2)nc2ccccc12 |  | -22 | > 46 | inactive |  | inactive |  | 1.26 µM (active) | > 46 | inactive |  | > 11.4 |  |  | inactive | inactive |  | inactive |  | 
COc1cccc(Nc2ncc3nc(-c4cc(F)cc(F)c4)c(=O)n(C4CC4)c3n2)c1 | -13.3 | -7.32 | > 46 | inactive | inactive | inactive | -29.9 | 6.31 µM (active) | > 9.22 |  |  | > 11.4 |  |  | inactive | inactive | inactive | inactive |  | 
COCCn1c(=O)c(-c2cccs2)nc2cnc(Nc3ccccc3)nc21 | 5.47 | 14.8 |  | inactive |  | inactive |  |  | > 9.22 |  |  | > 11.4 |  |  | inactive | inactive |  | inactive |  | 
COc1cccc(-c2ccc3ncnc(NCc4ccccc4OC)c3c2)c1 |  |  | > 46 | inactive | inactive | inactive |  |  | > 46 |  | inactive |  |  |  |  |  |  |  |  | 
Cc1ccccc1-c1nc(N(C)Cc2ccco2)c2ccccc2n1 | 13.9 | -5.08 | > 46 | inactive |  | inactive | -24 | 1.58 µM (active) | > 46 | inactive | 28.2 µM (active) | > 11.4 |  | inactive | inactive | inactive | inactive | 35 µM (active) |  | 20 µM (active)
COCCn1c(=O)c(-c2ccc(OC)cc2)nc2cnc(Nc3cccc(OC)c3)nc21 |  | 3.6 | > 46 | inactive | inactive | inactive | -5.57 | 10 µM (active) | > 9.22 | inactive |  | > 11.4 |  |  | inactive | 70.6 µM (active) | 70.6 µM (active) | inactive |  | 
